Laboratory results reported in PubChem BioAssay AID686979 (National Center for Advancing Translational Sciences (NCATS), 2013).
The whole screen tested about 420,000 compounds, of which about 50,000 (12%) were called active. Not shown: some 26% with an inconclusive outcome. Calls follow the shape of the dose curve; as a rule, active = well fitted inhibition curve with a large enough effect; inconclusive = small, poorly fitted or top-dose-only effect; inactive = flat fitted curve, though single readings scatter. The sample as a whole holds a higher share of actives than the screen did.

Assay: qHTS for Inhibitors of human tyrosyl-DNA phosphodiesterase 1 (TDP1): qHTS in cells in presence of CPT; also: nearly all actives have a fitted effect of over 55% in size
Settings: chicken DT40 Tdp1-/-;hTDP1 cells + 20 nM CPT, ATP luminescence, 48 h; series mostly up to 46.2 µM; activity change, negative = growth inhibition: at the top concentration
How it was run: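 Chicken DT40 Tdp1-/- cells stably complemented with human TDP1 were seeded at 400 cells/well in medium containing 20 nM camptothecin, exposed to pin-transferred compounds, and grown at 37 °C for at least 48 hr. Viability was read as ATP luminescence.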
% is scaled to controls: 0 for no effect and ±100 for the full control effect; potency is read from the fitted curve at half-maximal effect.

SMILES	activity change, negative = growth inhibition	Potency
CCCc1nn(C)c2c(=O)[nH]c(-c3cc(S(N)(=O)=O)ccc3OCC)nc12	0.591% (inactive)	–
COC(=O)Cc1ccc(Oc2ncc(C(F)(F)F)cc2Cl)cc1	-15.1% (inactive)	–
Cc1cccc(-n2c(SCC(N)=O)nc3c(c2=O)C2(CCCCC2)Cc2ccccc2-3)c1	-25.7% (inactive)	–
S=c1[nH]nc2c3c4c(sc3ncn12)CCCC4	-7.17% (inactive)	–
O=c1[nH]c(-c2ccccc2)c(-c2ccccc2)[nH]1	-8.71% (inactive)	–
O=C(c1cn(-c2ccccc2)nc1-c1cccnc1)N1CCN(S(=O)(=O)c2ccccc2F)CC1	-31.7% (inactive)	–
O=C(CSc1nccn1-c1cccc(F)c1)NC1CCCC1	5.14% (inactive)	–
COc1ccccc1CNc1ncncc1-c1cccnc1	-13.3% (inactive)	–
Cc1sc2nc(SCCO)n(-c3ccccc3)c(=O)c2c1C	–	13 µM (active)
CN1CCCN(C(=O)C2CCCCC2)CC1	10% (inactive)	–
COc1ccc(C(=O)NC(=S)NNC(=O)c2c(-c3ccccc3)noc2C)cc1	-13.7% (inactive)	–
CC1(C)CC(=O)c2cc(C(=O)NCc3ccccc3)c(=O)[nH]c2C1	-12.3% (inactive)	–
O=C(COC(=O)c1cc2c(s1)CCCC2)NCc1ccccc1Cl	-21.5% (inactive)	–
COc1ccc(CN2CCC(C)(Oc3cccc(F)c3)C2)c2ccccc12 (stereo not drawn)	–	23.1 µM (active)
COc1cccc(CNC(=O)CCN2C(=S)NC(C)(C)CC2C)c1 (stereo not drawn)	-8.76% (inactive)	–
CN(C(=O)CSc1nnc(-c2n[nH]c3ccccc23)o1)c1ccccc1	-24.6% (inactive)	–
Cc1noc(C)c1NC(=O)Nc1ccc2c(c1)C(=O)N([C@H](C)CO)C[C@H](C)[C@@H](CN(C)S(=O)(=O)c1cn(C)cn1)O2	-2.21% (inactive)	–
Cc1ccccc1NC(=O)c1cc2c([nH]c1=O)CC(C)(C)CC2=O	6.13% (inactive)	–
N/C(=N/O)c1cccn1Cc1ccccc1[N+](=O)[O-]	-10.3% (inactive)	–
COCCN(C(=O)C(C)C)c1nnc(-c2ccc(C(C)(C)C)cc2)s1	–	20.6 µM (active)
COc1ccc(/C=N/NC(=O)c2ccc(Cl)cc2)cc1COC(C)=O	-3.77% (inactive)	–
Cc1ccc(-c2csc(-c3c[nH]c4ccccc34)n2)cc1	–	16.4 µM (active)
COc1cccc(Cn2c(=O)c(CCc3ccccc3)nc3cnc(N(C)C)nc32)c1	-20.6% (inactive)	–
CCOC(=O)C1=C(C)c2ccccc2OC1(C)C(=O)OCC (stereo not drawn)	-15.8% (inactive)	–
CN(C(=O)COC(=O)c1cc(-c2ccco2)nc2ccccc12)C1CCS(=O)(=O)C1 (stereo not drawn)	-5.97% (inactive)	–
CC(C)(C)OC(=O)N/N=C/c1ccc(C(=O)O)cc1	5.2% (inactive)	–
COc1ccnc(Oc2ccccc2)n1	28.3% (inactive)	–

SMILES	activity change, negative = growth inhibition	Potency
O=C(O)c1ccccc1-c1cccc2nncn12	-17.6% (inactive)	–
CCOC(=O)CSc1nnc(-c2ccc([N+](=O)[O-])cc2)o1	0.129% (inactive)	–
O=C(NNC(=S)NCc1ccco1)C(c1ccccc1)c1ccccc1	2.82% (inactive)	–
COC(=O)C(CC(=O)Nc1cc(C)ccc1C)Nc1ccccc1OC (stereo not drawn)	-10.3% (inactive)	–
CCOc1ccc(N2CC(c3nc4ccccc4n3CCOc3ccc(OC)cc3)CC2=O)cc1 (stereo not drawn)	–	20.6 µM (active)
Cc1cccc(NC(=O)NC2(C)CCS(=O)(=O)C2)c1 (stereo not drawn)	25.1% (inactive)	–
Cc1c(Cl)cccc1NC(=S)N(Cc1ccccc1)Cc1cccnc1	-22.2% (inactive)	–
C#CCN(N(C)c1ncc(C(F)(F)F)cc1Cl)S(=O)(=O)c1ccc2ccccc2c1	-15.9% (inactive)	–
CC1CCCCN1CC(=O)N1CCCc2c1c(=O)oc1ccc(OCc3ccccc3)cc21 (stereo not drawn)	–	16.4 µM (active)
COCC(C)OC(=O)c1c(N)n(CCCN2CCOCC2)c2nc3ccccc3nc12 (stereo not drawn)	2.35% (inactive)	–
CCc1ccc(NC(=O)Cn2ncn3c(cc4ccccc43)c2=O)cc1	-23.6% (inactive)	–
COc1ccccc1OCCNC(=O)C(CCSC)NC(=O)COc1ccccc1 (stereo not drawn)	-15.4% (inactive)	–
COc1ccc(CCNC(=O)c2ccco2)cc1	-28.4% (inactive)	–
Cc1c(NC(=O)/C=C/C(=O)O)cccc1[N+](=O)[O-]	-18.6% (inactive)	–
COc1ccccc1C1C(C(=O)N2CCCCC2)=C(C)Nc2nc3ccccc3n21 (stereo not drawn)	-13.4% (inactive)	–
CC(=O)Oc1ccc2c(c1)C(=O)c1ccccc1C2=O	-4.67% (inactive)	–
CC1CCN(CC(=O)Nc2nccs2)CC1	-24.2% (inactive)	–
O=C(c1ccncc1)N1CCC2(CCCN(C(c3ccccc3)c3ccccc3)C2)CC1	–	16.4 µM (active)
O=C(NN=Cc1ccc2c(c1)CCC2)c1ccccc1O	-23% (inactive)	–
CCc1ccc(NC(=O)c2sc3nc4c(cc3c2N)CN(CC)CC4)cc1	–	23.1 µM (active)
CC(=O)c1nn(-c2ccc(C)cc2)cc1C(=O)c1cccc(Br)c1	-1.68% (inactive)	–
CCOC(=O)C(Cc1ccc(N)cc1)N1C(=O)c2ccccc2C1=O (stereo not drawn)	-20.1% (inactive)	–
O=C(c1ccc2c(c1)N(Cc1ccc(F)cc1)C(=O)c1ccccc1S2(=O)=O)N1CCN(c2ccccn2)CC1	–	14.6 µM (active)
COc1ccc(CCNC(=O)COC(=O)C2CCCCC2)cc1	-9% (inactive)	–
C[C@H]1CN([C@@H](C)CO)C(=O)Cc2cc(NS(C)(=O)=O)ccc2O[C@@H]1CN(C)CC1CC1	-3.44% (inactive)	–
CCCCC(NS(=O)(=O)c1ccc(C)cc1)C(=O)Oc1ccc2c3c(c(=O)oc2c1)CCC3 (stereo not drawn)	-28.7% (inactive)	–
